Test results reported in PubChem BioAssay (NCATS).
Where “and” joins values, the source holds several entries; their conditions need not be identical. Equal values may be shown once. Inconclusive results are not listed. Where a call stands in place of a potency, no number is given. A number with no mark means an inactive call. Calls of active or inactive are those of the source. Calls come from the whole dose curve; as a rule, active = well fitted curve in the direction sought with a large enough effect; inconclusive = small, poorly fitted or top-dose-only effect, or another doubt; inactive = no such curve, though single readings can be large; an effect the other way counts as inactive or inconclusive.

Key:
[1] = Viability qHTS for spleen associated tyrosine kinase inhibitor (SYKi) naive MV4-11 cells (AID 1963823); note: nearly all actives have a fitted effect of over 40% in size; note: potency is the fitted concentration of half-maximal effect
Summary of the method: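 Seeding of 500 SYKi-naive MV4-11 cells per well onto pre-dispensed compounds preceded a 72 hr incubation at 37 C. Luminescent CellTiter-Glo signal, read after 10 min at room temperature, reflected viable cells.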

[2] = Viability qHTS for spleen associated tyrosine kinase inhibitor (SYKi) drug resistant MV4-11 cells (AID 1963824); note: nearly all actives have a fitted effect of over 35% in size; note: potency is the fitted concentration of half-maximal effect
Summary of the method: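 CellTiter-Glo luminescence, read 10 min after reagent addition, reports viability after a 72 hr compound exposure. Cells are an MV4-11 line made resistant to SYK inhibition, seeded at 500 per well onto compound-containing plates.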

[3] = Cellular viability qHTS for adrenocortical cancer (ACC) cell line NCI-H295R (AID 1963990); note: nearly all actives have a fitted effect of over 60% in size; note: potency is the fitted concentration of half-maximal effect
Summary of the method: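 IC50 and maximal efficacy derive from four-parameter logistic modelling of titration curves, with reads scaled between DMSO-only wells (0%) and doxorubicin hydrochloride (100% inhibition). Compounds spanned up to 46 uM over 48 h.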

[4] = Quantitative highthroughput screen to assess conditional lethalithy of NOMO1 cells grown in RPMI1640 with untreated serum (RPMI+s) (AID 1963876); note: nearly all actives have a fitted effect of over 35% in size; note: potency is the fitted concentration of half-maximal effect
Summary of the method: (§1)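 Each medium arm—HPLM with 10% dialyzed FBS, or RPMI1640 with 5 mM glucose and 10% untreated or dialyzed FBS—was screened against an 11-point, 3-fold compound titration for 48 h at 37 °C, with CellTiter-Glo luminescence as endpoint.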

[5] = Quantitative highthroughput screen to assess conditional lethalithy of NOMO1 cells grown in RPMI1640 with dialyzed fetal bovine serum (RPMI+ds) (AID 1963877); note: nearly all actives have a fitted effect of over 30% in size; note: potency is the fitted concentration of half-maximal effect; for Viability: series mostly up to about 46 µM
Summary of the method: as §1

[6] = Quantitative highthroughput screen to assess conditional lethalithy of NOMO1 cells grown in Human Plasma-Like Medium with dialyzed fetal bovine serum (HPLM+ds) (AID 1963878); note: nearly all actives have a fitted effect of over 35% in size; note: potency is the fitted concentration of half-maximal effect
Summary of the method: as §1

[7] = Quantitative highthroughput screen to assess conditional lethalithy of P12 Ichikawa cells grown in Human Plasma-Like Medium with dialyzed fetal bovine serum (HPLM+ds) (AID 1963879); settings: Potency: viability; note: nearly all actives have a fitted effect of over 35% in size; note: potency is the fitted concentration of half-maximal effect; for Viability: series mostly up to about 46 µM
Summary of the method: as §1

[8] = Quantitative highthroughput screen to assess conditional lethalithy of P12 Ichikawa cells grown in RPMI1640 with dialyzed fetal bovine serum (RPMI+ds) (AID 1963880); settings: Potency: P12-Ichikawa viability; note: nearly all actives have a fitted effect of over 35% in size; note: potency is the fitted concentration of half-maximal effect
Summary of the method: as §1

[9] = Quantitative highthroughput screen to assess conditional lethalithy of P12 Ichikawa cells grown in RPMI1640 with untreated serum (RPMI+s) (AID 1963881); settings: Potency: viability; note: nearly all actives have a fitted effect of over 35% in size; note: potency is the fitted concentration of half-maximal effect; for Viability: series mostly up to about 46 µM
Summary of the method: as §1

[10] = Quantitative highthroughput screen to assess conditional lethalithy of SEM cells grown in Human Plasma-Like Medium with dialyzed fetal bovine serum (HPLM+ds) (AID 1963882); note: nearly all actives have a fitted effect of over 35% in size; note: potency is the fitted concentration of half-maximal effect; for Viability: series mostly up to about 46 µM
Summary of the method: as §1

[11] = Quantitative highthroughput screen to assess conditional lethalithy of SEM cells grown in RPMI1640 with unreated serum (RPMI+s) (AID 1963883); note: nearly all actives have a fitted effect of over 35% in size; note: potency is the fitted concentration of half-maximal effect
Summary of the method: as §1

[12] = Quantitative highthroughput screen to assess conditional lethalithy of SEM cells grown in RPMI1640 with dialyzed fetal bovine serum (RPMI+ds) (AID 1963884); note: nearly all actives have a fitted effect of over 35% in size; note: potency is the fitted concentration of half-maximal effect; for Viability: series mostly up to about 46 µM
Summary of the method: as §1

[13] = Cellular viability qHTS for adrenocortical cancer (ACC) cell line SW-13 (AID 1963989); settings: SW-13 ACC cells viability, CellTiter-Glo, 48 h; activity (max response): hits give low values;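 note: cells grown in serum-free medium with ITS supplement; nearly all actives have a fitted effect of over 65% in size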
Summary of the method: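 Luminescent ATP read-out (CellTiter-Glo, 20 min at room temperature) measured metabolically competent SW-13 cells after 48 h compound treatment. Final concentrations spanned up to 46 uM; bortezomib served as positive control.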

| SMILES | Potency [1] | Potency [2] | Potency [3] | Potency [4] | Potency [5] | Potency [6] | Potency [7] | Potency [8] | Potency [9] | Potency [10] | Potency [11] | Potency [12] | activity (max response) [13] |
| --- | --- | --- | --- | --- | --- | --- | --- | --- | --- | --- | --- | --- | --- |
| O=C(c1ccc(F)c(F)c1Nc1ccc(I)cc1F)N1CC(O)([C@@H]2CCCCN2)C1 | 326 nM (active) and 235 nM (active) | 231 nM (active) and 296 nM (active) | 5.62 µM (active) | – | – | – | – | – | – | – | – | – | – |
| CCCCC(CC)COC(=O)C(C#N)=C(c1ccccc1)c1ccccc1 (stereo not drawn) | 26.6 µM (active) | – | inactive | inactive | inactive | inactive | inactive | inactive | inactive | inactive | inactive | inactive | 0.298% and -14.7% |
| O=S(=O)(O)c1cc(I)c(O)c2ncccc12 | 0.015 µM (active) | inactive | inactive | – | – | – | – | – | – | – | – | – | – |
| O=c1cc(N2CCOCC2)oc2c(-c3ccccc3)cccc12 | 5.9 µM (active) | – | inactive | inactive | inactive | inactive | inactive | inactive | inactive | – | inactive | – | – |
| COCCn1c2c([n+](Cc3cnccn3)c1C)C(=O)c1ccccc1C2=O | 0.0093 µM (active) | – | 2.82 µM (active) | 0.132 µM (active) | 0.105 µM (active) | 0.0662 µM (active) | 0.235 µM (active) | 0.187 µM (active) | 0.166 µM (active) | 0.0166 µM (active) | 0.0662 µM (active) | 0.0418 µM (active) | – |
| COc1ccccc1-c1cccc(-c2c(O)c3cc(C#N)c(Cl)cc3[nH]c2=O)c1 | inactive | – | inactive | 17.1 µM (active) | 19.1 µM (active) | 6.79 µM (active) | 4.81 µM (active) | 8.55 µM (active) | 10.8 µM (active) | 8.55 µM (active) | 2.7 µM (active) | 5.4 µM (active) | -20.9% |
| NS(=O)(=O)c1cc2c(cc1Cl)NC=NS2(=O)=O | inactive | – | inactive | inactive | inactive | inactive | inactive | inactive | inactive | inactive | inactive | inactive | 2.09% and 0.632% |
| CC[C@@H]([C@H](C)O)n1ncn(-c2ccc(N3CCN(c4ccc(OCC5CO[C@@](Cn6cncn6)(c6ccc(F)cc6F)C5)cc4)CC3)cc2)c1=O (stereo partly drawn) | 5.9 µM (active) | – | inactive | inactive | inactive | inactive | inactive | inactive | inactive | – | inactive | inactive | -5.54% |
